Compound activity from PubChem.
Insulin prom up: MIN6 insulin promoter up-regulation; MIN6 insulin promoter-GFP reporter, high-content imaging; stronger effect = higher value; AID 1625; z-score at 5 µM; actives 0.3% (n = 190,000);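 active = z-score above 3 at 5 µM with at least 500 cells counted in the well; inconclusive = wells under 500 cells, flagged as cytotoxic or low count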
INS promoter inh: TRM-6 insulin promoter activity inhibition. TRM-6 cells (human fetal islet line), insulin promoter-eGFP reporter, imaging; reporter expression induced with tamoxifen. inhibition, % at 2 µM. actives 0.9% (n = 130,000);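 active = inhibition above the mean plus 3 SD, with well images judged a real hit on visual review, cut at about 60% in these data, passing the limit was not always enough; inconclusive = inhibition over the cutoff but images rejected on review; inactive = inhibition not above the cutoff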
Tb hexokinase: blocks Trypanosoma brucei hexokinase 1 activity. actives 0.11% (n = 220,000). AID 1430. recombinant TbHK1, G6PDH-coupled NADH A340. inhibition, % at 10 µM;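 active = inhibition of 50% or more in the single-dose primary screen; inactive = inhibition below 50%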
ROMK mod: human ROMK K+ channel modulation, primary screen; Tet-inducible ROMK, thallium flux fluorescence; actives lie on both sides; B-score at 10 µM; actives 2% (n = 130,000);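 active = signal ratio slope over the read window, or its plate-corrected B-score, at least 3 SD from the plate mean, either direction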;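 note: B-score of the F/F0 ratio slope over 7 to 12 s after thallium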
Target sequence (P48048 whole entry, looked up): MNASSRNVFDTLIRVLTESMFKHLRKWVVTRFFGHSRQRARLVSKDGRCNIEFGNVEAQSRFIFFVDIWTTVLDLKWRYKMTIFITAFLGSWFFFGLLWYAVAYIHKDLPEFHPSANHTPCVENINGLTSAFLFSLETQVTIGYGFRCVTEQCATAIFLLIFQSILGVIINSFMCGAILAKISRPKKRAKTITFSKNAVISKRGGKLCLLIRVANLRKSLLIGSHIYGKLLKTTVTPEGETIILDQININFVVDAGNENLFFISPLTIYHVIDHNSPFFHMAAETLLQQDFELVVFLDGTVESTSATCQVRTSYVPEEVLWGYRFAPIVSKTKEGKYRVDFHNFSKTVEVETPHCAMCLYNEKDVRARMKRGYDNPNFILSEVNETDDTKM
HSV replic up: increases HSV replication in cells; HSV replication augmentation in cells, fold increase; maximum fold increase; actives 0.005% (n = 220,000); in the data active = maximum fold increase above about 1.5; inconclusive = no clear call, values can overlap the other calls; tested in PC3 cells
G6PDH ctr: counter-screen for TbHK1 inhibitors: Leuconostoc G6PDH inhibition; shares compounds with Tb hexokinase; purified G6PDH, NADH absorbance, 1 h; inhibition, % at 10 µM; actives 7% (n = 210); AID 2516;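 active = at least 50% inhibition in the glucose-6-phosphate dehydrogenase coupled counterscreen; inconclusive = no clear call, values can overlap the other calls; inactive = inhibition below 50%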
TbHK1 rescreen: T. brucei hexokinase 1 inhibition, rescreen | shares compounds with Tb hexokinase | recombinant TbHK1, G6PDH-coupled NADH A340 absorbance | inhibition, % at 10 µM | actives 10% (n = 210) | AID 2560;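 active = inhibition of at least 50% in both of the two screening runs; inconclusive = at least 50% in one run, below 50% in the other; inactive = inhibition below 50% in both runs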
ROMK retest: confirmation of human ROMK potassium channel modulators; shares compounds with ROMK mod; ROMK thallium flux, fluorescence ratio; stronger effect = lower value; normalized thallium flux (F/F0 slope) at 10 µM; actives 54% (n = 3,000); AID 1917;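 active = Flux at 10 µM at least 3 SD below or above vehicle control mean in one or both replicates; inconclusive = no clear call, values can overlap the other calls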
Large screens that a line does not name were inactive (follow-up assays come after a bar, where shown). Many of the other results were omitted from the sample, so hits are more common in it than they were.

COCCNC(=O)c1ccc(N2CC3CC(C2)c2cccc(=O)n2C3)c([N+](=O)[O-])c1 (stereo not drawn)	none
OCCN1C2CCC1CC(O)(c1ccc(F)cc1)C2 (stereo not drawn)	none
O=C(c1ccc2c3c(cccc13)CC2)C1CCCN(CC2CC2)C1 (stereo not drawn)	ROMK mod -3.3 (no result: Insulin prom up) | ROMK retest 0.0596
OC1(c2ccc(F)cc2)CC2CCC(C1)N2Cc1nnnn1C1CCCCC1 (stereo not drawn)	ROMK mod -4.8 (no result: Insulin prom up, HSV replic up) | ROMK retest 0.0566
COc1ccc(CCC(C)NCCc2ccccc2)cc1 (stereo not drawn)	ROMK mod -3.89 | ROMK retest 0.0619
C=C(COC(=O)CCC(=O)O)CC1CC(O)[C@]2(C)OC3CC4OC5C[C@]6(C)O[C@]7(C)CCC8OC9C[C@]%10(C)OC%11C(C)=CC(=O)OC%11CC%10OC9C[C@@H](C)C8OC7CC6O[C@]5(C)C/C=C\C4OC3CC2O1 (stereo partly drawn)	none (no result: INS promoter inh, ROMK mod) | ROMK retest inactive
Cn1c(O)c(/C=C/C=Nc2ccccc2)c(=O)n(C)c1=S	none (no result: INS promoter inh, ROMK mod) | ROMK retest 0.0459
N#Cc1ccc(/C=C/C(=O)O)cc1	none (no result: INS promoter inh, ROMK mod)
CC(Cc1ccccc1Sc1ccccc1O)N(C)C (stereo not drawn)	none
CN(C)CP(=O)(O)CN(C)C=O	Tb hexokinase 50.6 (no result: ROMK mod) | G6PDH ctr inactive | TbHK1 rescreen inactive
Cc1cc(Cl)ccc1OCCCC(=O)NCc1cccs1	none
O=C(CN1CCCCC1)c1ccc2c(c1)OCO2	none (no result: INS promoter inh)
CCOC(=O)c1c(C)n(Cc2ccco2)c2ccc(O)cc12	none (no result: ROMK mod)
CN1CCc2nc3sc(C#N)c(N)c3c(-c3cccs3)c2C1	none (no result: Insulin prom up) | ROMK retest inconclusive
C/C=C1/CN2[C@@H]3C4CO[C@@H]3c3c([nH]c5cc(OC)ccc35)[C@@H]2CC14 (stereo partly drawn)	none (no result: Insulin prom up, INS promoter inh, Tb hexokinase, ROMK mod)
COC(=O)C1=Nc2ccccc2/C1=C\c1c(O)n(-c2cc(OC)ccc2OC)c(=O)[nH]c1=O	none
CC1=CC(=O)OC2CC3OC4C[C@@H](C)C5OC6CC7O[C@]8(C)C/C=C\C9OC%10CC%11OC(CC(C)CO)CC(O)[C@]%11(C)OC%10CC9OC8C[C@]7(C)O[C@]6(C)CCC5OC4C[C@]3(C)OC12 (stereo partly drawn)	none (no result: Insulin prom up, INS promoter inh, ROMK mod)
O=c1[nH]c(=O)n(Cc2ccccc2Cl)c(O)c1C=Nc1ccc(F)cc1	none
CN(C)/C=c1\sc2c(C#N)cc(C(=O)c3ccc(Br)cc3)n2c1=O	HSV replic up 3.42 (no result: INS promoter inh, ROMK mod)
CC(C(N)=O)N1CC(c2ccc(Cl)cc2)CC1=O (stereo not drawn)	none (no result: INS promoter inh)
C[C@]12CC(=CO)C(=O)C[C@@H]1CC[C@@H]1[C@@H]2CC[C@@]2(C)[C@H]1CC[C@]2(C)O	none (no result: INS promoter inh, Tb hexokinase, ROMK mod, HSV replic up)
CCOC(=O)N(c1ccccc1)P1(=S)OCCO1	none (no result: ROMK mod)
Cc1noc(C)c1C(=O)N1CCC2(CC1)OCCO2	ROMK mod 3.05 | ROMK retest inactive
Cc1ccc(C2(O)CC(C)N(C)CC2C)cc1 (stereo not drawn)	Tb hexokinase 53.1 (no result: ROMK mod) | G6PDH ctr inactive | TbHK1 rescreen inactive
COc1ccc(CCNC2CCCCC2)cc1	none (no result: INS promoter inh)
COc1ccc(OC)c(-n2c(O)c(C=NCc3ccc4c(c3)OCO4)c(=O)[nH]c2=O)c1	Tb hexokinase 55.1 (no result: ROMK mod) | G6PDH ctr inactive | TbHK1 rescreen inactive
CCOC(=O)N(c1ccccc1)P1(=S)OCC(C)O1 (stereo not drawn)	Tb hexokinase 52.8 (no result: ROMK mod) | G6PDH ctr inactive | TbHK1 rescreen inactive
CCn1c(O)c(/C=N/NC(=O)c2ccccc2)c(=O)n(CC)c1=S	none (no result: INS promoter inh, ROMK mod) | ROMK retest 0.0562
Cc1cccc(N2C(=O)NC(=O)/C(=C\c3cc(C)n(-c4sc5c(c4C#N)CCCC5)c3C)C2=O)c1C	HSV replic up inconclusive (no result: INS promoter inh, ROMK mod)
CCCCC(C)C(OC(=O)CC(CC(=O)O)C(=O)O)C(CC(C)CC(O)CCCCC(O)CC(O)C(C)N)OC(=O)CC(CC(=O)O)C(=O)O (stereo not drawn)	none
COc1cc(N2CCOCC2)ccc1/C=C1\C(=O)NC(=O)N(C2CCCCC2)C1=O	ROMK mod -2.52 | ROMK retest inactive
Cc1cccc(-n2c(O)c(/C=C3/C(c4ccccc4)=Nc4ccccc43)c(=O)[nH]c2=O)c1	none (no result: INS promoter inh, ROMK mod) | ROMK retest 0.0441
Cc1nc2c(c(=O)[nH]1)C(c1ccc([N+](=O)[O-])cc1)c1c(c3ccccc3oc1=O)O2 (stereo not drawn)	none (no result: INS promoter inh)
CCOP(=S)(OCC)N1CCOCCOCCN(P(=S)(OCC)OCC)CCOCCOCC1	ROMK mod -2 | ROMK retest inactive
Cc1cccc(N2C(=O)NC(=O)/C(=C/c3cc4c(cc3[N+](=O)[O-])OCO4)C2=O)c1	ROMK mod -2.8 (no result: Insulin prom up) | ROMK retest 0.0561
Cc1ccccc1-n1c(O)c(/C=C2/C(c3ccccc3)=Nc3ccccc32)c(=O)[nH]c1=O	ROMK mod -5.97 (no result: INS promoter inh) | ROMK retest 0.0612
COc1cc2c(cc1OC)-c1c(OC)c(OC)c(OC)c3ccnc(c13)C2=O	ROMK mod -4.78 | ROMK retest 0.0479
O=[N+]([O-])c1ccc(NCc2ccccc2)c2nonc12	Insulin prom up 13.4, HSV replic up inconclusive (no result: INS promoter inh, ROMK mod)
Cc1cccc(-n2c(O)c(/C=C/C=Nc3ccccc3)c(=O)[nH]c2=O)c1	HSV replic up inconclusive
O=C1NC(=O)C(=Cc2cc3c(cc2[N+](=O)[O-])OCO3)C(=O)N1	none
CCCCn1c(C)c(C(=O)OCC)c2c(CN3CCOCC3)c(O)ccc21	ROMK mod -2.32 (no result: HSV replic up) | ROMK retest 0.0657
O=c1c(C=NCCN2CCNCC2)c(O)n(C2CCCCC2)c(=O)n1C1CCCCC1	ROMK mod -3.71 | ROMK retest inactive
C[C@H]1O[C@@H](O[C@H]2[C@@H](O)C[C@H](O[C@H]3[C@@H](O)C[C@H](O[C@H]4CC[C@@]5(C)[C@H](CC[C@@H]6[C@@H]5CC[C@]5(C)[C@@H](C7=CC(=O)OC7)CC[C@]65O)C4)O[C@@H]3C)O[C@@H]2C)C[C@H](O)[C@@H]1O	INS promoter inh 100.0 (no result: Insulin prom up, ROMK mod)
CN1CCc2nc(N)c(C#N)c(-c3ccccc3)c2C1	none (no result: ROMK mod)
CCOP(=O)(C#CC(C)(C)C)C(O)(c1ccccc1)C(F)(F)F (stereo not drawn)	none (no result: ROMK mod)
O=c1c(C=NCc2cccs2)c(O)n(C2CCCCC2)c(=O)n1C1CCCCC1	none (no result: Insulin prom up)
CCOC(=O)c1c(-n2c(C)cc(C=C3C(=O)NC(=O)NC3=O)c2C)sc2c1CCCC2	ROMK mod -4.66 (no result: HSV replic up) | ROMK retest inconclusive
COc1ccc(CCn2c(O)c(C=NCc3ccc4c(c3)OCO4)c(=O)[nH]c2=O)cc1OC	none
O=C(/C=C/c1ccccc1)NCCc1cnc[nH]1	none
O=C1NC(=O)C(=Cc2ccccc2Oc2ccc(F)cc2)C(=O)N1	ROMK mod 3.28
